Data as given in PubChem BioAssay (NCATS).
A number with no mark means an inactive call. Records with an inconclusive call do not appear. The source made the active and inactive calls. Calls come from the whole dose curve; as a rule, active = well fitted curve in the direction sought with a large enough effect; inconclusive = small, poorly fitted or top-dose-only effect, or another doubt; inactive = no such curve, though single readings can be large; an effect the other way counts as inactive or inconclusive.

Target: Luciferin 4-monooxygenase (Photinus pyralis) (UniProt P08659)
Assay: Primary firefly luciferase (FLuc) qHTS assay for identification of artifact compounds. (AID 1845220); note: nearly all actives have a fitted effect of over 60% in size;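 for activity change, negative = inhibition: plate controls were DMSO vehicle for no effect and no enzyme for full effect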
Details: purified firefly luciferase, luminescence, 5 min; series mostly up to 54.1 µM; activity change, negative = inhibition: at the top concentration
Procedure, shortened: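 Titrated compounds were incubated 15 min at RT, protected from light, with luciferin and ATP at 10 uM; reaction started with 10 nM FLuc, luminescence imaged at 5 min, and concentration-response fitted by Hill equation.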

Compound	outcome	activity change, negative = inhibition
CC1=CC2=C(C)C(=O)[C@](C)(O)[C@H](O)C2=CO1	inactive	
COc1ccc2c(c1)N1C(=O)C[C@@]34C=CC[N@+]5([O-])CC[C@H]2[C@H](CC3)[C@@]145		4.4%
COc1cc(C(CO)C(OC2OC(CO)C(O)C(O)C2O)c2ccc(O)c(OC)c2)ccc1O (centres undefined)		1.05% [at 25.7 µM]
CC(O)/C=C/C1(O)C(C)C(O)C(O[C@@H]2O[C@H](CO)[C@@H](O)[C@H](O)[C@H]2O)CC1(C)C (some centres undefined)		-9.9% [at 25.7 µM]
COc1ccc(/C=C/C(N)=O)cc1OC		4.44%
COc1cc(C(=O)OC[C@@]2(O)CO[C@@H](O[C@H]3[C@H](Oc4ccc(O)cc4)O[C@H](CO)[C@@H](O)[C@@H]3O)[C@@H]2O)cc(OC)c1O	inactive [at 25.7 µM]	
COC(=O)C1=COC(OC2OC(CO)C(O)C(O)C2O)C2C(C)C(OC(C)=O)C(OC(=O)c3ccccc3)C12 (centres undefined)		-0.0474% [at 25.7 µM]
C[C@@H]1C(=O)O[C@H]2[C@H]1CC[C@@]1(C)C(=O)C=C[C@@](C)(O)[C@H]21		2.22%
O=C(Cc1ccccc1)OC[C@H]1O[C@H](O[C@H]2O[C@H](CO)[C@@H](O)[C@H](O)[C@H]2O)[C@H](O)[C@@H](O)[C@@H]1O		3.89% [at 25.7 µM]
C=CC(C)(CC/C=C(\C)C(=O)OC)OC1OC(COC(=O)CC(C)(O)CC(=O)O)C(O)C(O)C1O (centres undefined)		-2.21% [at 25.7 µM]
OC[C@H]1O[C@@H](OCc2ccccc2)[C@H](O[C@@H]2OC[C@@H](O)[C@H](O)[C@H]2O)[C@@H](O)[C@@H]1O		4.16% [at 25.7 µM]
CC/C=C/C(O)C(O)C1=C(C)C(=O)C2(O1)C(=O)NC(OC)(C(=O)c1ccccc1)C2O (centres undefined)		-4.31% [at 25.7 µM]
COC(=O)C1=CO[C@@H](O[C@@H]2O[C@H](CO)[C@@H](O)[C@H](O)[C@H]2O)[C@@H]2[C@@H](C(=O)O)CC[C@H]12		-10.8% [at 25.7 µM]
CC1=CC23[C@H](C=C(C(=O)O)[C@@H]2COC(=O)[C@]3(O)CO)[C@@H]1C (some centres undefined)		1.17%
Cc1[nH]c2ccccc2c1CC(=O)N[C@@H](Cc1ccccc1)C(=O)N(C)c1ccccc1	inactive	
COC(=O)C1=COC(OC2OC(CO)C(O)C(O)C2O)C2C(C)CC(=O)C12O (centres undefined)	inactive [at 25.7 µM]	
C[C@H](/C=C/[C@@]1(O)[C@H](C)CC(=O)CC1(C)C)O[C@@H]1O[C@H](CO[C@@H]2OC[C@@H](O)[C@H](O)[C@H]2O)[C@@H](O)[C@H](O)[C@H]1O		1.38% [at 25.7 µM]

System: not listed separately
Assay: Primary fluorescence-based thiol-reactive (MSTI) qHTS assay for identification of artifact compounds. (AID 1845221); note: nearly all actives have a fitted effect of over 65% in size; note: potency is the fitted concentration of half-maximal effect;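 for activity change, negative = thiol reactive: thiol-reactive compounds lower the probe fluorescence signal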
Details: MSTI thiol-reactivity probe, 1 h; series mostly up to 53.8 µM; activity change, negative = thiol reactive: at the top concentration
Procedure, shortened: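 One-hour, room-temperature, dark incubation of compound with 4 uM MSTI in PBS (pH 7.4, 2% DMSO) precedes a fluorescence read at 525 nm excitation, 598 nm emission; Hill-equation fitting yields concentration-response values.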

Compound	activity change, negative = thiol reactive	Potency
CC1(C)C2CC[C@@]34CC(CC[C@H]3[C@]2(C)CC[C@@H]1O[C@@H]1O[C@H](CO)[C@@H](O)[C@H](O)[C@H]1O)[C@](C)(O)C4 (some centres undefined)	77.5% [at 25.6 µM]	
COc1cncc(C#Cc2ccccn2)c1	-0.012%	
CC1(C)CC[C@]2(C(=O)O[C@@H]3O[C@H](CO)[C@@H](O)[C@H](O)[C@H]3O)CC[C@]3(C)C(=CCC4[C@@]5(C)CC[C@H](O[C@H]6O[C@H](CO)[C@@H](O)[C@H](O[C@@H]7O[C@H](CO)[C@@H](O)[C@H](O)[C@H]7O)[C@H]6O)C(C)(C)C5CC[C@]43C)[C@@H]2C1 (some centres undefined)	168% [at 11.5 µM]	
CC1OC(OC2C(OC(=O)[C@]34CCC(C)(C)C[C@H]3C3=CCC5[C@@]6(C)CC[C@H](OC7OC(C(=O)O)C(O)C(O)C7O)C(C)(C)C6CC[C@@]5(C)[C@]3(C)CC4O)OC(CO)C2O)C(O)C(O)C1OC1OCC(O)C(O)C1O (some centres undefined)	111% [at 11.5 µM]	
N#CN1CCC[C@@H](n2nc(-c3ccc(Oc4ccc(F)cc4F)cc3)c(C(N)=O)c2N)C1	67.4%	
O=C(Nc1ccccc1)Nc1ccc(-c2ccc(C(=O)C3CCCC3C(=O)O)cc2)cc1 (centres undefined)	333%	
C/C=C/C=C/C=C/C(=O)O[C@@H]1[C@@H](OC)C2=C(C(=O)N(C(CCC(=O)O)C(=O)O)C2)[C@@]2(C)CCCC(C)(C)[C@H]12 (some centres undefined)	31.6% [at 25.6 µM]	
N=C(N)c1ccc2nc(-c3cc(CC(=O)NC(CC(=O)O)C(=O)O)cc(-c4cc(S(N)(=O)=O)ccc4O)c3O)[nH]c2c1 (centres undefined)		2120 nM (active)
COc1ccccc1N1CCN(CCCCNC(=O)c2ccc(-c3cscn3)cc2)CC1	30.6%	
CC1=C2CC(O)(C(C)(C)O)C(O[C@@H]3O[C@H](CO)[C@@H](O)[C@H](O)[C@H]3O)CC(C)C2CC1=O (some centres undefined)		3670 nM (active)
CC(C)c1cc2c(c(O)c1O)[C@@]13CCCC(C)(C)C1[C@@H](O)[C@@H]2OC3=O (some centres undefined)		927 nM (active)
C[C@@H]1C[C@@H](O)[C@@]23CO[C@]2(CO)CCC[C@@H]3[C@@]12C[C@@H](c1ccoc1)OC2=O	-16.5%	
O=C(/C=C/c1ccc(O)c(O)c1)O[C@H]1[C@@H]2C=CO[C@@H](O[C@@H]3O[C@H](CO)[C@@H](O)[C@H](O)[C@H]3O)[C@@H]2[C@@]2(CO)O[C@@H]12		2070 nM (active)
C=C1CCC2[C@@](C)(C(=O)O)CCC[C@@]2(C)[C@@H]1CCc1ccoc1 (some centres undefined)	130%	
Cc1cc(CNC(=O)c2cc(C(=O)NCc3ccc(F)c(C)c3)ncn2)ccc1F	0.256%	
COc1ccc(OC)c(C2C(C#N)=C(N)Oc3n[nH]c(-c4ccc5ccccc5c4)c32)c1 (centres undefined)	1.43%	
CC(=O)OC1CCC2(C)C(CCC3(C)C2CC=C2C4CC(C)(C)CCC4(C)CCC23C)C1(C)C(=O)O (centres undefined)	12.5% [at 25.6 µM]	
N#Cc1cccc(-c2nc(-c3cccnc3)no2)c1	-19.5% [at 25.6 µM]	
COC(=O)C(Cc1ccccc1)NC(=O)c1ccccc1 (centres undefined)	0.627%	
CCOC(=O)COc1ccc2c(c1)C[C@@H](NC[C@H](O)c1cccc(Cl)c1)CC2	26.3%	
O=C(O)C1(c2ccc(-c3ccc(Cl)c(Cl)c3)c(F)c2)CC1	176%	
C[C@@H]1CC[C@]2(C(=O)O)CC[C@]3(C)C(=CCC4[C@@]5(C)C[C@@H](O)[C@@H](O)C(C)(C)C5CC[C@]43C)C2[C@]1(C)O (some centres undefined)	-1.86% [at 25.6 µM]	
